# Active and inactive are the calls of the source. Unless noted, no rule for the calls is given here.
# Tests used:
# [1] = A549 cell viability effects, profiling panel, calcein-AM fluorescence, 48 h, basal (AID 1162); conditions: higher = more signal; also: test concentration not given here
# [2] = adipocyte viability effects, profiling panel, cell-based, 3T3-L1 adipocytes, calcein-AM fluorescence, 48 h, basal (AID 1163); conditions: 3T3-L1 adipocytes viability, higher = more signal; also: test concentration not given here
# [3] = HepG2 cell viability effects, profiling panel, calcein-AM fluorescence, 48 h, basal (AID 1164); conditions: higher = more signal; also: test concentration not given here
# [4] = MM1S cell viability effects, profiling panel, calcein-AM fluorescence, 48 h, basal (AID 1165); conditions: higher = more signal;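 also: viability of MM1S multiple myeloma cells under basal unstimulated conditions; test concentration not given here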
# [5] = basal RPMI8226 viability, no added stimulus, profiling panel, cell-based, calcein-AM fluorescence, 48 h, PK04 Diversity Set (AID 1166); conditions: RPMI8226 myeloma viability, higher = more signal;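 also: cells grown under basal conditions without added stimulus; test concentration not given here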
# [6] = basal HepG2 mitochondrial membrane potential changes, profiling panel, cell-based, JC-1 fluorescence, 24 h, 100 nL compound (AID 1167); conditions: higher = more signal; also: test concentration not given here
# [7] = basal 3T3-L1 adipocyte mitochondrial potential changes, profiling panel, cell-based, JC-1 fluorescence, 3T3-L1 adipocytes, 24 h, 100 nL compound (AID 1168); conditions: JC-1 mitochondrial fluorescence, higher = more signal, called active from +8 up or from −8 down; also: test concentration not given here
# [8] = basal RPMI8226 mitochondrial membrane potential changes, profiling panel, cell-based, JC-1 fluorescence, 24 h, 100 nL compound (AID 1169); conditions: RPMI8226 myeloma, JC-1 mitochondrial potential fluorescence, higher = more signal; also: test concentration not given here
# [9] = basal MM1S mitochondrial membrane potential changes, profiling panel, cell-based, JC-1 fluorescence, 24 h, 100 nL compound (AID 1170); conditions: higher = more signal; also: test concentration not given here
# [10] = A549 lung cancer cell viability effects, profiling panel, resazurin fluorescence, 24 h, PK04 Diversity Set (AID 1171); conditions: higher = more signal, called active from +8 up or from −8 down; also: test concentration not given here
# [11] = HepG2 liver cancer cell viability effects, profiling panel, resazurin fluorescence, 24 h, PK04 Diversity Set (AID 1172); conditions: higher = more signal; also: test concentration not given here
# [12] = basal S. cerevisiae growth modulation, no modifier, primary screen, OD600, strain BY4716, 24 h, basal condition (AID 1173); conditions: OD600, 24 h, higher = more signal, called active from +8 up or from −8 down
# [13] = MM1S myeloma cell viability, profiling panel, resazurin fluorescence, basal, 24 h, PK04 Diversity Set (AID 1174); conditions: higher = more signal, called active from +8 up or from −8 down;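 also: MM1S multiple myeloma cell line; test concentration not given here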
# [14] = target: Dihydroorotate dehydrogenase (quinone), mitochondrial (Plasmodium falciparum (isolate 3D7)) (UniProt Q08210); test: PfDHODH enzyme inhibitors, primary screen, biochemical, C-terminal His tag, absorbance 600 nm (AID 1175); conditions: DCIP absorbance 600 nm, higher = more signal, called active from +8 up or from −8 down;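 also: recombinant parasite enzyme with a five histidine tag at its C terminus; test concentration not given here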
# Sequence of Dihydroorotate dehydrogenase (quinone), mitochondrial (Plasmodium falciparum (isolate 3D7)) (Q08210 whole entry, looked up): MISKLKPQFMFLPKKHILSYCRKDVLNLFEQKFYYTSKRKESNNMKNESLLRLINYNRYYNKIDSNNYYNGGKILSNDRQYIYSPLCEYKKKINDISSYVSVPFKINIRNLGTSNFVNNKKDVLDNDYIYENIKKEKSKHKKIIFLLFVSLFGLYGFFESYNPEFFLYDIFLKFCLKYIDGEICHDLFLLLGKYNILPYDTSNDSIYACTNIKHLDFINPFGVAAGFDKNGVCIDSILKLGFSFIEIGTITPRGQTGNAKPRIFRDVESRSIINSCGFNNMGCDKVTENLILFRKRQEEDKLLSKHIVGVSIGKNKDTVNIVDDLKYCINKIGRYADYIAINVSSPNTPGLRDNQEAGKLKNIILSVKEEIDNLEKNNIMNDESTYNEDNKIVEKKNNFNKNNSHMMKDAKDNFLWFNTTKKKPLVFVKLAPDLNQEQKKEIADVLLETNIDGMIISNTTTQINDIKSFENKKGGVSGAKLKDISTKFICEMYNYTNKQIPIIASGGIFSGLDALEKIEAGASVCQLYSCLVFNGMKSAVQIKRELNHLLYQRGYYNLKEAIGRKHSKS
# [15] = P. aeruginosa biofilm formation inhibitors, primary screen, strain PAO1, LB-PBS medium, absorbance 600 nm (AID 1176); also: test concentration not given here; conditions: P. aeruginosa PAO1 growth/biofilm, A600, 12 h; higher = more signal
# [16] = S. cerevisiae RM11-1a growth modifiers, primary screen, strain RM11-1a, OD600, basal, 24 h (AID 1177); conditions: OD600, 24 h, higher = more signal, called active from +8 up or from −8 down;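 also: cultures grown under basal conditions with no added stressor; test concentration not given here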
# [17] = E. coli acrAB mutant growth effects, primary screen, E. coli filamentation inducers, strain DRC39, OD650, 24 h (AID 1178); conditions: higher = more signal, called active from +8 up or from −8 down;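 also: growth measured as culture turbidity by optical density at 650 nm; test concentration not given here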
# [18] = E. coli acrAB mutant growth effects, primary screen, E. coli filamentation inducers, strain DRC39, OD650, 48 h (AID 1179);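 also: screen aims at cell division blockers that make cells filament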; conditions: E. coli DRC39 delta-acrAB growth, higher = more signal, called active from +8 up or from −8 down
# [19] = RPMI8226 myeloma cell viability, profiling panel, resazurin fluorescence, basal, 24 h, PK04 Diversity Set (AID 1180); conditions: higher = more signal;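 also: RPMI8826 multiple myeloma cell line at 5000 cells per well; test concentration not given here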
# [20] = target: E3 ubiquitin-protein ligase XIAP (Homo sapiens) (UniProt P98170); test: XIAP binders, primary screen, biophysical, small-molecule microarray, fluorescence 635 nm (AID 1181); conditions: small-molecule microarray binding, higher = more signal;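 also: score merges 667 nm emission and signal to noise over triplicate slides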
# Sequence of E3 ubiquitin-protein ligase XIAP (Homo sapiens) (P98170 whole entry, looked up): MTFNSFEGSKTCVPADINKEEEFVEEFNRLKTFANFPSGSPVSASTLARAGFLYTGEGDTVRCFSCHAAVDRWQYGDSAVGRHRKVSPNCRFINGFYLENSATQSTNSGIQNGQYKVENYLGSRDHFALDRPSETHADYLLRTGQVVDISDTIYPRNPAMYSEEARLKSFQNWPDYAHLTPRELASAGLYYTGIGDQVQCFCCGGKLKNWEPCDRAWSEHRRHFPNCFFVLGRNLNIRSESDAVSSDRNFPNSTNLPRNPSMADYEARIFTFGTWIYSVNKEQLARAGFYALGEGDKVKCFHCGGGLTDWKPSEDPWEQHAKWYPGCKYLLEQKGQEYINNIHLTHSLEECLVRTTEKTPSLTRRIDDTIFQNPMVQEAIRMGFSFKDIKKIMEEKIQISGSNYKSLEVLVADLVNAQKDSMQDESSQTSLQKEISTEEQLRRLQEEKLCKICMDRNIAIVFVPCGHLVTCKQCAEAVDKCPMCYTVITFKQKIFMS
SMILES,z-score [1],z-score [2],z-score [3],z-score [4],z-score [5],z-score [6],z-score [7],z-score [8],z-score [9],z-score [10],z-score [11],z-score [12],z-score [13],composite z-score [14],z-score [15],z-score [16],z-score [17],z-score [18],z-score [19],composite z-score [20]
[N-]=[N+]=NCc1ccccc1C[C@@]1(C(=O)NCC(O)CO)N=C(c2ccc(OCCCO)cc2)O[C@@H]1c1ccccc1N=[N+]=[N-] (stereo not given in full),-2.46,0.223,-1.75,-2.92,-3.45,-0.158,-0.731 (inactive),-1.19,-0.999,-3.5 (inactive),-2.35,-0.927 (inactive),-2.87 (inactive),2.22 (inactive),1.35 (inactive),0.977 (inactive),0.707 (inactive),-0.506 (inactive),-2.85,0.1
CC(C)(C)C(=O)N[C@@H](c1ccc(Cl)cc1)[C@]1(C)C[C@H]1C1CCCCC1,-1.07,0.459,-0.492,-1.22,-1.43,4.37,-0.594 (inactive),-0.533,0.162,-0.466 (inactive),-0.608,-0.507 (inactive),-0.385 (inactive),-0.554 (inactive),1.03 (inactive),0.473 (inactive),-0.196 (inactive),-0.27 (inactive),-0.231,0.261
COc1ccc([Si](C)(C)[C@H]2[C@H](CCO)O[C@@]3(C(=O)N(C)c4c(Br)cc(C)cc43)[C@@H]2C)cc1,-4.21,-1.8,-4.77,-2.69,-4.31,-2.21,0.343 (inactive),-1.05,-2.29,-6.97 (inactive),-6.47,0.0436 (inactive),-9.16 (active),1.13 (inactive),0.814 (inactive),3.93 (inactive),-0.185 (inactive),-1.4 (inactive),-6.31,0.184
CN1C(=O)C2C=CC(C(O)C3CCCCC3)N(Nc3ccc([N+](=O)[O-])cc3[N+](=O)[O-])C2C1=O (stereo not given),-0.798,-0.156,-0.905,-0.193,-0.849,-1.18,-0.299 (inactive),0.464,0.314,0.421 (inactive),-0.248,0.819 (inactive),-0.778 (inactive),-0.877 (inactive),-0.159 (inactive),-0.0006 (inactive),-0.719 (inactive),-0.556 (inactive),-0.373,0.618
CC(C)(C)OC(=O)CC[C@@]1(C(=O)NCCN2CCOCC2)N=C(c2ccc(OCCCO)cc2)O[C@@H]1c1ccccc1N=[N+]=[N-],1.2,0.698,1.33,-0.849,-0.187,0.749,1.66 (inactive),-0.993,-0.339,-0.492 (inactive),-0.583,-0.643 (inactive),-1.76 (inactive),-0.462 (inactive),0.41 (inactive),0.0002 (inactive),-0.0723 (inactive),-0.169 (inactive),-0.601,0.0877
CCOC1=C2C(CN(S(=O)(=O)c3ccc(C)cc3)C2c2ccc(C)cc2)C2C(=O)N(c3ccccc3)C(=O)C2C1 (stereo not given),-0.592,-0.843,0.58,0.729,0.285,0.247,1.2 (inactive),1.1,-1.37,-0.376 (inactive),-0.635,0.941 (inactive),-0.193 (inactive),-1.12 (inactive),-0.2 (inactive),0.413 (inactive),-0.392 (inactive),0.758 (inactive),0.366,-0.0773
COCCOC(=O)N1C(=O)[C@@]2(c3cc(C#Cc4ccc(OC)cc4)ccc31)[C@H](c1ccccc1OCCO)N1[C@H](c3ccccc3)[C@H](c3ccccc3)OC(=O)[C@H]1[C@@H]2C(=O)N1CCN(c2ncccn2)CC1,0.204,-0.226,0.348,-0.653,0.149,0.356,2.41 (inactive),-0.72,-1.37,-0.692 (inactive),0.214,2.12 (inactive),-0.539 (inactive),0.478 (inactive),1.64 (inactive),3.89 (inactive),0.0722 (inactive),0.857 (inactive),0.0636,0.397
O=C1[C@H]2C=C(Br)[C@H](C[C@@H]2OCCCCO)[C@@]12CO2,-0.0982,-1.26,-0.141,-0.723,-2.13,-1.48,0.026 (inactive),-0.88,-0.147,-0.621 (inactive),-0.312,-0.172 (inactive),-0.718 (inactive),0.228 (inactive),0.13 (inactive),0.614 (inactive),-0.649 (inactive),-0.808 (inactive),-0.133,-0.0749
CN(C)CCCCCCNC(=O)[C@@H]1C[C@@H]2C(=O)N[C@@H](CCCCN)C(=O)N2[C@@H]1c1cccc(OCCO)c1,0.73,0.565,1.25,-0.137,0.207,1.87,0.247 (inactive),-0.209,0.135,0.159 (inactive),-0.205,-0.707 (inactive),0.364 (inactive),-1.12 (inactive),1.29 (inactive),-2.27 (inactive),0.731 (inactive),-0.199 (inactive),0.393,3.31

# Reference: PubChem BioAssay
